# Screening results from PubChem.
# PLK1 PBD inh: inhibitors of human PLK1 polo-box domain binding; P53350; Plk1 PBD binding of FITC phosphopeptide, fluorescence polarization; Potency, µM, for the others: max response, negative = inhibition, hits mostly inhibitors; 360,000 tested, 2.8% active; AID 720504; note: potency is the fitted concentration of half-maximal effect; series mostly up to about 57 µM; nearly all actives have a fitted effect of over 65% in size
# WRN inhibitor: blocks human WRN helicase | WRN helicase unwinding, fluorescent forked duplex, kinetic | AID 651768 | 360,000 tested, 0.46% active | Potency, µM (series often up to 114 µM), inactives show top-dose activity change, negative = inhibition, usual class: inhibitors; note: potency is the fitted concentration of half-maximal effect; nearly all actives have a fitted effect of over 55% in size
# Target sequence (Q14191 whole entry, looked up): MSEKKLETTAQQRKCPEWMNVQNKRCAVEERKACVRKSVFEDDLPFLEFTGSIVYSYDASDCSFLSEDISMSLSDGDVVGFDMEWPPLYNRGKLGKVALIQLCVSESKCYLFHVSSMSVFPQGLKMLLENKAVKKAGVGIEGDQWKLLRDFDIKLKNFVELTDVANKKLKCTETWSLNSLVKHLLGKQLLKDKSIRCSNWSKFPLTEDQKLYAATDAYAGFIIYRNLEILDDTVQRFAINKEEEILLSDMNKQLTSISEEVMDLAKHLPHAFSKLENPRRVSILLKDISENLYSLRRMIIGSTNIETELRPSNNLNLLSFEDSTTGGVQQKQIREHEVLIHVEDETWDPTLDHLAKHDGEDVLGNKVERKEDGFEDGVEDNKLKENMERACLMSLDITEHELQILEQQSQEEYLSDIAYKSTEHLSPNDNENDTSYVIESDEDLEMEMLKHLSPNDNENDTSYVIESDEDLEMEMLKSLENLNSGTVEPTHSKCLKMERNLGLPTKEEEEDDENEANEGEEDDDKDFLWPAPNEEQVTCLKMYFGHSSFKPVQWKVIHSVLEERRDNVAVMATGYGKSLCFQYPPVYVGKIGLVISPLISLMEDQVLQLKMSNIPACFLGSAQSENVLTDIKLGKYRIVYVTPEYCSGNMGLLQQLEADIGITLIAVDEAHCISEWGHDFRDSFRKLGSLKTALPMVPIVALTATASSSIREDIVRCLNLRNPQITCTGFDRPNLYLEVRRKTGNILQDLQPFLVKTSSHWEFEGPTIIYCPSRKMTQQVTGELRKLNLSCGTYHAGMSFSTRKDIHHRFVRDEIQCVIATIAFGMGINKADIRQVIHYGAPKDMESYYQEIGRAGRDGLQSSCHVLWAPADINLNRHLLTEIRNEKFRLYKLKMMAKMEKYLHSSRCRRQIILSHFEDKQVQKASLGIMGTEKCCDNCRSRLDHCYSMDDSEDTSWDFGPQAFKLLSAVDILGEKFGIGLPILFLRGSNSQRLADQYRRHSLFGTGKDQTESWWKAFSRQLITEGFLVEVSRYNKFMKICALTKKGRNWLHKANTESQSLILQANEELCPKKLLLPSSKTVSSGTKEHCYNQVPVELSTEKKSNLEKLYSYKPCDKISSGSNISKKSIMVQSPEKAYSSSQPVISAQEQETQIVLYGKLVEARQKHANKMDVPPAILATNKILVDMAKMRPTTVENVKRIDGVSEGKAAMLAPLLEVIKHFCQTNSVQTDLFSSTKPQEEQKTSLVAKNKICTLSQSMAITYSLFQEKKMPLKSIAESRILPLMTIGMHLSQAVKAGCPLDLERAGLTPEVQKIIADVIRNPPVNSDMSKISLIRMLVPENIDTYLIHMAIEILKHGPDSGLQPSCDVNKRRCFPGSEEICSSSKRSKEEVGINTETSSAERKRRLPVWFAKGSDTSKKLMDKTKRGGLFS
#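 WRN at 20 nM final preincubated with compound 15 min at room temperature; reaction started with 100 nM fluorophore/quencher forked duplex oligonucleotide and 2 mM ATP final. Unwinding followed kinetically by red fluorescence (ex 525, em 598 nm).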
# USP1-UAF1 inh: inhibitors of human USP1/UAF1 deubiquitinase. recombinant USP1/UAF1, Ub-Rhodamine cleavage fluorescence. Potency, µM (top dose mostly 57.1 µM), without a hit: top-dose activity change, negative = inhibition, most hits filed as inhibitors. 390,000 tested, 0.23% active. AID 743255; note: potency is the fitted concentration of half-maximal effect; nearly all actives have a fitted effect of over 60% in size
#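 USP1/UAF1 complex (1 nM) preincubated 15 min at room temperature with compound, then Ub-Rho substrate (150 nM final) added. Kinetic fluorescence at 480/540 nm over 6 reads at 60 s intervals; 50 mM HEPES pH 7.8, 0.5 mM EDTA, 0.1 mg/ml BSA, 1 mM TCEP, 0.01% Tween-20.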
# USP2a block: USP2a (human) protease inhibition; USP2 core, Ub-CHOP2 coupled fluorogenic reporter, 485/531; O75604; Potency, µM (top dose mostly 38.3 µM), without a hit: at the highest dose activity change, negative = inhibition, usual class: inhibitors; 330,000 tested, 0.01% active;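 note: potency is the fitted concentration of half-maximal effect; plate controls were DMSO wells for no effect and full inhibition by NEM control for full effect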
#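 Cell-free coupled assay: 10nM USP2 core preincubated 30min RT with compound in Tris-HCl pH 8.0/CaCl2/CHAPS buffer, then 25nM Ub-CHOP2 and 25nM reporter substrate; fluorescence (Ex 485/Em 531) read after 60min RT, normalized to NEM inhibition, concentration-response curves fitted.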
# PI5P4K alpha inh: blocks human PI5P4K alpha kinase activity; max response, %; 330,000 tested, 1.2% active; P48426; PI5P4Kalpha enzyme, ADP-Glo luminescence, 60 min; hits give low values; active = max response of -50% or lower; inconclusive = between -30% and -50%; inactive = -30% or higher; note: value at the top dose of about 77 µM
#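 Reactions run in 0.038 M HEPES pH 7.4, 0.28 mM EGTA, 0.1% CHAPS and 5% DMSO, with PI5P4Kalpha, substrate, compound and 5 microM ATP final, one hour at room temperature. Readout is ADP-Glo luminescence.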
# * marks the source's active call; other numbers are inactive results; ? = inconclusive; . = not tested or not shown; [ ] = remark or other dose. Hits are enriched below; roughly 3.3% of the tested compounds scored in any of these assays. Unless noted, calls come from the whole dose curve; as a rule, active = well fitted curve in the direction sought with a large enough effect; inconclusive = small, poorly fitted or top-dose-only effect, or another doubt; inactive = no such curve, though single readings can be large; an effect the other way counts as inactive or inconclusive. Unless noted, % is set by controls: 0 for no effect and ±100 for the full control effect.
SMILES,PLK1 PBD inh,WRN inhibitor,USP1-UAF1 inh,USP2a block,PI5P4K alpha inh
N#Cc1ccc(NC(=O)CN2C(=O)NC3(CCCCCCC3)C2=O)cc1Cl,-3%,-6%,-18%,1%,-4
O=C(N/N=C/c1c(O)n(C2CC2)c(=S)[nH]c1=O)c1ccccc1O,-2%,-21%,4%,1%,-58*
CCC(=O)Nc1cc(C(=O)O)ccc1S(=O)(=O)c1ccc(C)cc1,?,?,-18%,0%,-6
COc1ccc(C(=O)CC2(CC(=O)c3ccc(OC)cc3)C(=O)N(C)C(=O)N(C)C2=O)cc1,-8%,0%,-21%,-1%,0
Cc1c(C=C2C(=O)N(C)C(=S)N(C)C2=O)c2ccccc2n1CC(=O)NCC1CCCO1 (configuration not stated),2.7µM*,?,?,-19%,?
Cc1cc(O)c2c(c1)C(=O)c1cc(O)cc(O)c1C2=O,?,-32%,12%,.,-58*
Cc1ccc(OCCn2cccc2/C=C2/C(=O)NC(=O)N(Cc3ccco3)C2=O)cc1,2.7µM*,?,-21%,3%,?
CSc1ccccc1NC(=O)CN(C)CC(=O)c1[nH]c(C)c(C(C)=O)c1C,-30%,?,-4%,4%,0
Cc1ccc(-n2sc3ccccc3c2=O)cc1,0.95µM*,?,-17%,0%,-104*
O=C1NC(=O)N(c2ccccc2F)C(=O)/C1=C/c1ccc(Oc2ccc([N+](=O)[O-])cn2)cc1,6µM*,-10%,-22%,-2%,-52*
CCOC(=O)c1c(/N=C/c2c(O)n(-c3ccccc3F)c(=S)[nH]c2=O)sc2c1CCCC2,24µM*,?,-8%,1%,?
CN(C)c1ccc(/C=C2/C(=O)NC(=O)N(CCc3ccc(F)cc3)C2=O)cc1,6µM*,-3%,-10%,1%,?
Cc1ccc(NC(=O)N(Cc2ccc3c(c2)OCO3)C2CCN(Cc3ccccc3)CC2)cc1Cl,.,.,-4%,.,.
Cc1ccc(N2C(=O)CC(=O)NC2=O)cc1,-10%,-8%,-18%,.,.
CCOC(=O)[C@]12Cc3cc(N(C)C)ccc3[C@H]1N(Cc1ccccc1)C(=O)c1ccccc12,-17%,-8%,-24%,.,1
O=c1[nH]c(=O)n(Cc2ccco2)c(O)c1/C=N/N1CCCCCC1,-3%,-8%,-5%,2%,1
O=C(O)CSCC(=O)N(Cc1ccccc1)c1nc(-c2ccccc2)c(-c2ccccc2)s1,30µM*,-30%,?,-20%,18
CN(C)c1ccc2c(c1)N=C(c1ccco1)OP2(=S)N1CCOCC1 (configuration not stated),19µM*,-8%,-25%,3%,.
Cc1nc2ccc(Nc3nc4cc(S(=O)(=O)N5CCOCC5)ccc4o3)cc2s1,4.7µM*,-21%,-32%,1%,3
Cc1ccc(NS(=O)(=O)c2c(F)cc(F)c(Cl)c2F)cc1S(=O)(=O)N1CCOCC1,2%,-18%,?,4%,0
Nc1nnc(Sc2ncccc2[N+](=O)[O-])s1,9.5µM*,-7%,-33%,2%,-16
Cc1cc(/C=C2\C(=O)NC(=O)N(Cc3ccco3)C2=O)c(C)n1-c1ccc(C(=O)O)cc1,?,?,-9%,3%,?
COC(=O)C1=C(C)N(Cc2ccco2)C(=O)/C1=C\c1ccc(N(C)C)cc1,9%,66%,-6%,6%,2
COc1ccc(OC)c(N=Cc2c(O)[nH]c(=O)[nH]c2=O)c1,1%,-9%,-15%,-4%,-56*
O=C(O)Cn1cc(C=C2C(=O)NC(=O)NC2=O)c2ccccc21,?,-11%,1%,5%,?
COc1cc(C(=S)N2CCOCC2)cc(OC)c1OC(=O)Cc1ccccc1,?,0%,-26%,3%,-7
Cc1cccc(-c2nn3c(=O)cc(CN4CCN(C(=O)COc5ccc(Cl)cc5)CC4)nc3s2)c1,.,.,-14%,.,.
COCCN1C(=O)/C(=C/c2c(OC)cc(OC)cc2OC)C(=O)N(c2ccccc2)C1=O,?,7%,-17%,2%,-22
